# Assay outcomes as filed in PubChem.
# Shown is part of a subset that was picked to be rich in hits.
# HT1080 IDH1KD tx – kills HT-1080 cells with IDH1 knockdown. HT-1080 IDH1 knockdown viability, ATP luminescence, 48 h. Potency, µM (series often up to 46.1 µM), without a hit: at the top dose activity, negative = toxicity, most hits filed as cytotoxic. 360,000 compounds, 2% hits;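 note: potency is the fitted concentration of half-maximal effect; 0% = DMSO wells and -100% = cell-free medium wells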
#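 HT-1080-IDH1KD cells (IDH1 knocked down), 750/well in RPMI with 5% FBS, treated with compound 48 h at 37 degrees C. Viability by CellTiter-Glo luminescence, normalised to DMSO and no-cell wells; concentration-response curves classed.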
# TDP1 cell noCPT – qHTS for Inhibitors of human tyrosyl-DNA phosphodiesterase 1 (TDP1): qHTS in cells in absence of CPT | DT40 Tdp1-/- hTDP1 cells, no CPT, ATP luminescence, 48 h | Potency, µM (doses to about 46.2 µM), for inactives: at the top dose activity change, negative = growth inhibition, usual class: inhibitors | 420,000 compounds, 15% hits | AID 686978, 2013; note: potency is the fitted concentration of half-maximal effect; nearly all actives have a fitted effect of over 55% in size
#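 Growth kinetics read by CellTiter-Glo luminescence after ≥48 hr at 37 °C. Cells: DT40 Tdp1-/- stably carrying human TDP1, 400 per well, compound exposure in the absence of CPT (DMSO vehicle).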
# TDP1 cell CPT – DT40-hTDP1 cell growth loss with CPT; chicken DT40 Tdp1-/-;hTDP1 cells + 20 nM CPT, ATP luminescence, 48 h; Potency, µM (top dose mostly 46.2 µM), without a hit: top-dose activity change, negative = growth inhibition, usual class: inhibitors; 420,000 compounds, 12% hits; note: potency is the fitted concentration of half-maximal effect; nearly all actives have a fitted effect of over 55% in size
#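 Chicken DT40 Tdp1-/- cells complemented with human TDP1, 400 cells/well, exposed to compounds plus 20 nM camptothecin for at least 48 h at 37 C; viability read as ATP content by CellTiter-Glo luminescence.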
# HT1080NT lethal – kills 2HG-producing HT-1080-NT fibrosarcoma cells; HT-1080-NT fibrosarcoma viability, CellTiter-Glo ATP luminescence, 48 h; Potency, µM (series often up to 46.1 µM), for the others: at the highest dose activity, negative = less viability, hits mostly cytotoxic; 360,000 compounds, 1.6% hits;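 note: NT is the 2HG producing partner of a matched IDH1 knockdown line; potency is the fitted concentration of half-maximal effect; 0% = DMSO-treated cells and -100% = media-only wells without cells; nearly all actives have a fitted effect of over 55% in size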
#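 Toxicity toward the 2HG-producing NT line was scored as %Activity, normalised to DMSO and no-cell wells, from CellTiter-Glo luminescence after 48 hours' treatment.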
# IL1B secr inh – inhibitors of inflammasome signaling (IL-1 beta secretion). THP-1 LPS/ATP IL-1B secretion, AlphaLISA, 16 h; hits give low values. activity change, % at 57.5 µM. 360,000 compounds, 4.7% hits. AID 743279; in the data active = activity change below about -50%; inconclusive = mostly about -30% to -49%
#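 THP-1 cells pretreated 1 hr with compounds (up to 57.5 uM final), then stimulated with LPS (250 ng/mL final) plus ATP (1.25 mM final); secreted IL-1B measured by AlphaLISA after 16 hr, decreased signal indicating inhibition.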
# ALOX12 inh – blocks human arachidonate 12S-lipoxygenase. P18054. purified 12hLO, xylenol orange hydroperoxide absorbance. Potency, µM (top dose mostly 108 µM), for the others: top-dose activity change, negative = inhibition, hits mostly inhibitors. 580,000 compounds, 1.1% hits; note: potency is the fitted concentration of half-maximal effect
# Target sequence (P18054 whole entry, looked up): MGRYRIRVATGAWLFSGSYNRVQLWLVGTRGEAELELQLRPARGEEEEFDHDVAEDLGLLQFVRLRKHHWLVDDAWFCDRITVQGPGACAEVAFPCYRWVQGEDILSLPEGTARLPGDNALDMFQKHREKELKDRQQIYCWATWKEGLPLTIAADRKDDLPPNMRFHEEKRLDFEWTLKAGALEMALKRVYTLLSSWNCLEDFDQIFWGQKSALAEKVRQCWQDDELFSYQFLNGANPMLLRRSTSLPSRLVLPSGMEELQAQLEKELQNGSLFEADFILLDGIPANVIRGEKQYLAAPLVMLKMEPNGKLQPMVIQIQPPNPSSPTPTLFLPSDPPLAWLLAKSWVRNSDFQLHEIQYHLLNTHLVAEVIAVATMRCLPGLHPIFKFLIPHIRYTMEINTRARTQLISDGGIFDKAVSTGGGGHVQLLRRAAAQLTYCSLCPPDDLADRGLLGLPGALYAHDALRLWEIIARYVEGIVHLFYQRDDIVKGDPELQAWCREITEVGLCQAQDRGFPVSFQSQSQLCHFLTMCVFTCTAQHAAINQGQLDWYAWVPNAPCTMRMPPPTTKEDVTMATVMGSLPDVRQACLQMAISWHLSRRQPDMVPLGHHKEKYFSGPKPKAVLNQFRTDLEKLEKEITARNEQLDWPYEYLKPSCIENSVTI
#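 Purified human 12hLO at 150 nM in 25 mM Hepes, 0.01% Triton X-100, pH 7.0, preincubated 15 min at room temperature with compound. Reaction started with 40 uM arachidonic acid, 30 min at room temperature. Hydroperoxide measured by Fe-xylenol orange, 573/405 nm absorbance ratio.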
# Starred values were filed as active, the others as inactive; i = inactive; ? = inconclusive; . = no result given; ! = not active in a repeat; [ ] = dose if it differs, or a comment. Unless noted, calls come from the whole dose curve; as a rule, active = well fitted curve in the direction sought with a large enough effect; inconclusive = small, poorly fitted or top-dose-only effect, or another doubt; inactive = no such curve, though single readings can be large; an effect the other way counts as inactive or inconclusive. Unless noted, % is set by controls: 0 for no effect and ±100 for the full control effect.
SMILES,HT1080 IDH1KD tx,TDP1 cell noCPT,TDP1 cell CPT,HT1080NT lethal,IL1B secr inh,ALOX12 inh
CC(C)(C)c1ccc(CN(Cc2ccco2)Cc2nnnn2C2CCCC2)cc1,?,15µM*,21µM*,-2%,-8,-29%
CCOC(=O)N1CCN(C(=O)c2ccc3nc(N4CCC(C)CC4)sc3c2)CC1,-18%,?,?,-13%,?,0%
Cc1ccc(C)n1-c1ccc(-c2ccn[nH]2)cc1,-14%,?,?,-19%,-70*,-10%
COc1ccc(NC(=O)c2ccc3c(c2)N(C)C2CCCCN2C3=O)c(OC)c1 (stereo not drawn),.,.,.,.,.,21%
COc1ccc(OC)c(NC(=O)c2ccc(-c3nc(CSc4ccccc4)c(C)o3)cc2)c1,.,21µM*,21µM*,.,.,-13%
CCCN(C(=O)Cc1nc(-c2ccc(OC)cc2)no1)c1ccccc1C,.,?,21µM*,.,.,-24%
Cc1ccc(Nc2nc3ccccc3o2)cc1F,-21%,10µM*,8.2µM*,-26%,35,i
CCCCn1nnc(NC(=O)c2ccc(-c3ccccc3[N+](=O)[O-])o2)n1,4%,?,-5%,12%,2,-4%
COc1cc(/C=C2\SC(=O)N(CC(=O)Nc3ccccc3F)C2=O)cc(Cl)c1O,?,13µM*,18µM*,?,31,-27%
N#C/C(=C\c1ccc(-c2ccccc2Cl)o1)c1ccc(Cl)cc1,.,.,.,.,.,4%
Cn1cnnc1Sc1ccc(C(=O)OCC(=O)NCC(F)(F)F)cc1[N+](=O)[O-],10%,4%,-1%,-10%,-15,7%
COc1ccc(OCCCOc2ccc(Cl)cc2/C=N/NC(N)=O)cc1,.,.,.,.,.,-64%
CC(C)NC(=O)NC(=O)COc1ccc2ccc(=O)oc2c1,.,.,.,.,.,18%
O=C(NCCCN1CCCCC1)c1cc(Sc2ccc(Cl)cc2)nc2ccccc12,.,23µM*,16µM*,.,.,?
Cc1ccccc1CNC(=O)C1CCCN(c2nnc(C)c3c(C)n(-c4ccccc4)nc23)C1 (stereo not drawn),?,18µM*,23µM*,?,?,0%
CCOC(=O)COc1ccc2c(=O)c(Oc3ccc(C(=O)OC)cc3)c(C)oc2c1,.,.,.,.,.,-4%
CCCC(=O)OCCC(C)CCC=C(C)C (stereo not drawn),.,.,.,.,.,135%[176 µM]
COc1ccc(NC(=O)Cn2ncc3ccc(OC)c(OC)c3c2=O)cc1Cl,.,.,.,.,.,19%
COc1ccc(Cl)cc1NC(=O)Cn1cc(C(=O)c2ccc(C)cc2)c(=O)c2ccc(C)nc21,.,23µM*,?,.,.,-29%
Nc1nc(=O)n(C2OC(CO)C(O)C2O)cc1F (stereo not drawn),-26%,0.0058µM*,0.033µM*,?,86,11%
CCCc1cc(=O)oc2c(C)c(OCC(=O)OC(C)(C)C)ccc12,.,.,.,.,.,-15%
Cc1cccc(CNC(=O)CCn2c(=O)c3cccn3c3ccc(F)cc32)c1,.,-25%,-20%,.,.,-20%
CC(=O)c1c(C)[nH]c(C(=O)OCC(=O)N2CCN(c3ccccc3)CC2)c1C,5%,3%,-20%,-2%,21,-9%
Cc1ccccc1OCCNC(=O)c1ccccc1Sc1ccccc1C#N,-1%,16µM*,-21%,0%,-17,5%
CN(Cc1ccsc1)C1CCOc2ccccc21 (stereo not drawn),.,.,.,.,.,31%[176 µM]
SMILES,HT1080 IDH1KD tx,TDP1 cell noCPT,TDP1 cell CPT,HT1080NT lethal,IL1B secr inh,ALOX12 inh
O=C(c1cccc(F)c1)N1CCC(N2CCOCC2)CC1,8%[9.24 µM],-10%,5.8µM*,22%,14,?
COCc1cc(C)nc(SCC(=O)Nc2ccccc2C)c1C#N,-12%,5.8µM*,7.3µM*,-4%,-2,-5%
Cc1ccccc1N1C(=O)C(Cl)=C(N2CCCCCC2)C1=O,-6%,?,29µM*,-1%,10,-29%
COc1ccc(CCNC(=O)c2cc(S(=O)(=O)N3CCC4(CC3)OCCO4)ccc2F)cc1OC,-10%,23µM*,?,-1%,-7,5%
N#C/C(=C/c1cccc(F)c1)S(=O)(=O)c1ccc(Br)cc1,.,.,.,.,.,22µM*
C=Cc1ccc(Cn2c(C(=O)O)c(CNCc3ccc(F)cc3)c3ccc(C)cc32)cc1,.,23µM*,21µM*,.,.,?
O=S(=O)(NCC1(COc2ccccc2)C[C@@H](O)[C@@H](O)C1)c1ccc(F)cc1 (stereo partly drawn),.,.,.,.,.,-1%[176 µM]
COc1cc2c(cc1OC)CN(c1ncccc1[N+](=O)[O-])CC2,-1%,-24%,1%,0%,?,?
Cc1cnc(NC(=O)c2ccc3c(c2)OCCN(c2ccccc2)C3)s1,.,.,.,.,.,64%[176 µM]
CN(C)Cc1c(C(=O)N/N=C/c2cccc(OCc3ccc(F)cc3)c2)nnn1-c1nonc1N,10%,-11%,-2%,11%,12,16%
COc1cc2c(CCNC(C)=O)c[nH]c2cc1O,11%,-4%,-3%,22%,-7,40µM*!
COC(=O)c1ccccc1N=Nc1c(N)[nH][nH]c1=O,-9%,?,?,2%,-15,-6%
C(=N\Nc1nncc2ccccc12)/c1ccccc1,-8%,-20%,-4%,-12%,8,-18%
CCCCC1=CC2=CC(=O)C(C)(OC(=O)CC)C(=O)C2=CN1Cc1ccc2c(c1)OCO2 (stereo not drawn),1%,15µM*,?,-26%,35,-60%
CCOC(=O)c1c(C)n(-c2ccccc2)c2ccc(OC(=O)c3ccccc3NC(=O)C(C)(C)C)cc12,.,12µM*,?,.,.,?
CC1CC(=O)Nc2ccccc2N1C(=O)CSc1ccc2ccccc2n1 (stereo not drawn),0%,?,16µM*,1%,-9,187%
NS(=O)(=O)c1ccc(CNc2ncnc3sccc23)cc1,-13%,?,?,-15%,11,0%
COCCNC(=O)C1(C)CCCN(CCSc2ccccc2)C1 (stereo not drawn),?,13µM*,?,9%,12,?
CC(C(=O)NNS(=O)(=O)c1cccc(C(F)(F)F)c1)n1nnc(N2CCOCC2)n1 (stereo not drawn),12%,-15%,-3%,?,40,3.5µM*
